WNV NS2B-NS3 inh = blocks West Nile virus NS2B-NS3 protease activity; P06935; WNV NS2B-NS3 protease, fluorogenic substrate Ex360/Em465; stronger effect = lower value; z-score (concentration not given with the values); 0.18% of 65,000 active; in the data active = z-score below about -3
Target sequence (P06935 1371-1501 limits assumed): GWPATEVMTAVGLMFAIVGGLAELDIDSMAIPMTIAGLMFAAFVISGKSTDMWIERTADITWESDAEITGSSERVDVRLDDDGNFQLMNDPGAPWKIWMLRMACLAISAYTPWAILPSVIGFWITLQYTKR
Target sequence (P06935 1502-1679 limits assumed): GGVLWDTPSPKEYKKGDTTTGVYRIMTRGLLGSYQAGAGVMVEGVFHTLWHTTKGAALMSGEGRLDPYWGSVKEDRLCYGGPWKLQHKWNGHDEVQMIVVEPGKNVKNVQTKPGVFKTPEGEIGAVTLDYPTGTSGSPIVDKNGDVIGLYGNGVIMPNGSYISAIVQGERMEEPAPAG
CatB block = human cathepsin B inhibition. P07858. purified cathepsin B, fluorogenic substrate, fluorescence. inhibition, %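 (tested at 10 µM)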. 0.1% of 63,000 active. AID 453; in the data active = inhibition above about 21%
CatS inh = inhibitors of human cathepsin S. P25774. 0.06% of 62,000 active. recombinant cathepsin S, AMC dipeptide fluorescence, pooled mixtures. inhibition, %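 (tested at 5 µM per compound within 10-compound mixtures)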; in the data active = inhibition above about 32%, passing the limit was not always enough; inconclusive = no clear call, values can overlap the other calls
CatL block = inhibitors of human cathepsin L; 0.17% of 58,000 active; P07711; inhibition, %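 (tested at 10 µM)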; purified cathepsin L, fluorogenic substrate, fluorescence; in the data active = inhibition above about 45%
CatB mix inh = inhibitors of human cathepsin B in compound mixtures; inhibition, %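 (ten-compound pools at 5 µM per compound and 50 µM total)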; P07858; AID 488; 0.06% of 62,000 active; Purified cathepsin B, AMC dipeptide fluorescence; in the data active = inhibition above about 22%, passing the limit was not always enough; inconclusive = no clear call, values can overlap the other calls
Numbers stand for hits. An excerpt weighted towards active compounds, which were near 0.42% of everything screened.

NC(=O)NC1CCCc2c1[nH]c1ccc(Cl)cc21 (configuration not stated) was read as WNV NS2B-NS3 inh -3.01, CatB block inactive, CatS inh inactive, CatL block inactive and CatB mix inh inactive.
Screening CCOC(=O)N1CCN(c2c(N3CCN(c4ccccn4)CC3)c(=O)c2=O)CC1 returned WNV NS2B-NS3 inh inactive, CatB block inactive, CatS inh inactive, CatL block 86.4 and CatB mix inh inactive.
CCc1ccc(NS(=O)(=O)c2cccs2)cc1 was read as WNV NS2B-NS3 inh inactive, CatB block inactive, CatS inh inactive, CatL block inactive and CatB mix inh inactive.
Screening CCOC(=O)CSc1nnc(Cc2ccccc2)n1Cc1ccco1 returned WNV NS2B-NS3 inh inactive, CatB block inactive, CatS inh inactive, CatL block 92.3 and CatB mix inh inactive.
`CCCCc1c(C)nn(-c2nnc3c4ccccc4n(C)c3n2)c1C` gave WNV NS2B-NS3 inh inactive, CatB block inactive and CatL block 94.3.
`CC(C)C(c1nnnn1C1CCCC1)N1CCCc2ccccc21` (configuration not stated) gave WNV NS2B-NS3 inh inactive, CatB block inactive, CatS inh 32.5, CatL block inactive and CatB mix inh inactive.
N#Cc1nc(N2CCCCC2)nc(N2CCOCC2)n1 was read as WNV NS2B-NS3 inh inactive, CatB block inactive, CatS inh 57.9, CatL block 57.7 and CatB mix inh inactive.
For N#C/C(C(=O)N1CCOCC1)=C1/SC=C(c2ccccc2)N1c1ccccc1 the results were WNV NS2B-NS3 inh inactive, CatB block inactive, CatS inh inactive, CatL block inactive and CatB mix inh inactive.
For O=S(=O)(/N=S1/CC=CCN1S(=O)(=O)c1ccccc1)c1ccccc1 (configuration not stated) the results were WNV NS2B-NS3 inh inactive, CatB block 34.8, CatS inh inactive and CatB mix inh inconclusive.
For O=C(NCCCN1CCCCCC1)c1ccc(CS(=O)(=O)Cc2ccccc2F)o1 the results were WNV NS2B-NS3 inh inactive, CatB block inactive, CatS inh inactive, CatL block 60.3 and CatB mix inh inactive.
For COc1ccc(N2CCC(CNC(=O)Nc3ccc(OC)cc3OC)C2)cc1 (configuration not stated) the results were WNV NS2B-NS3 inh inactive, CatB block inactive, CatS inh inactive, CatL block inactive and CatB mix inh inactive.
CCc1nc(N)c(C#N)c(-c2cccn2C)c1C was read as WNV NS2B-NS3 inh -6.79.
Screening COc1ccc(N2CCN(CCCNS(=O)(=O)c3c(C)noc3/C=C/N(C)C)CC2)cc1 returned WNV NS2B-NS3 inh inactive, CatB block inactive, CatS inh inactive, CatL block 74.9 and CatB mix inh inactive.
For CCCC(=O)c1c(NC(C)C)cc(C)oc1=O the results were WNV NS2B-NS3 inh inactive, CatB block inactive, CatS inh inactive, CatL block inactive and CatB mix inh inactive.
Screening CC(=O)OC(/C(O)=C(\C#N)c1nc2ccccc2[nH]1)c1ccccc1 (configuration not stated) returned WNV NS2B-NS3 inh inactive, CatB block inactive, CatS inh inactive, CatL block inactive and CatB mix inh inactive.
COc1ccc(N2CCC(CNC(=O)Nc3ccc(C)c(C)c3)C2)cc1 (configuration not stated) was read as WNV NS2B-NS3 inh inactive, CatB block 41.4, CatS inh inactive, CatL block inactive and CatB mix inh inactive.
`CC(C)C(c1nnnn1C1CCCC1)N1CCc2ccccc21` (configuration not stated) gave WNV NS2B-NS3 inh inactive, CatB block inactive, CatS inh inactive, CatL block inactive and CatB mix inh inactive.
Screening COc1ccc(N2CCN(CC(=O)Nc3cc(C)on3)CC2)cc1 returned WNV NS2B-NS3 inh inactive, CatB block inactive, CatS inh inactive, CatL block inactive and CatB mix inh inactive.
Screening N#Cc1nc(N2CCCC2)nc(N2CCCC2)n1 returned WNV NS2B-NS3 inh inactive, CatB block inactive, CatS inh inactive, CatL block inactive and CatB mix inh inactive.
`CC1CCN(CCCNC(=O)c2ccc(CS(=O)(=O)Cc3ccccc3F)o2)CC1` gave WNV NS2B-NS3 inh inactive, CatB block inactive, CatS inh inactive, CatL block inactive and CatB mix inh inactive.
For Cc1nnc(Sc2nc(Sc3nnc(C)s3)nc(N3CCN(C)CC3)n2)s1 the results were WNV NS2B-NS3 inh inactive, CatB block inactive, CatS inh inactive, CatL block inactive and CatB mix inh inactive.
`O=S(=O)(c1ccccc1)N1CCN(S(=O)(=O)c2ccccc2)C1` gave WNV NS2B-NS3 inh inactive, CatB block inactive, CatS inh inactive, CatL block inactive and CatB mix inh inactive.
